Screening data deposited in PubChem by several laboratories.
Hits are enriched below; roughly 2.2% of the tested compounds scored in any of these assays.
PLCg1 inh – blocks human PLC-gamma1 enzyme activity; P19174; purified PLC-gamma1, fluorogenic substrate, fluorescence; inhibition, % at 12.2 µM; 0.84% of 370,000 active; in the data active means inhibition above about 9.5%
PLC-beta3 inh – PLC-beta3 (human) inhibition, primary screen; Purified PLC-beta3, fluorogenic substrate, fluorescence; inhibition, % at 12.2 µM; 0.18% of 370,000 active; in the data active means inhibition above about 11%
H9c2 protect – myocardial damage modulation in H9c2 cells. protection from H2O2 cell death, % at 20 µM. AID 588492. 0.63% of 360,000 active. H9c2 cardiomyocytes, H2O2 injury protection, ATPLite, 2 h;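 active means compounds giving at least 50% protection of heart cells from peroxide-induced death in the single-dose screen, raw or plate-pattern-corrected value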
FAS-TE inh – inhibitors of human fatty acid synthase thioesterase domain | P49327 | recombinant FAS-TE, OMFH fluorogenic substrate, fluorescence endpoint | inhibition, % at 15 µM | 0.67% of 360,000 active | AID 602261;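 active means compounds whose normalised, plate-corrected inhibition of enzyme fluorescence in the single-dose primary screen is 50% or more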
FAS-TE conf – FAS thioesterase (human) inhibition, confirmation; inhibition, % at 15 µM; recombinant FAS-TE, OMFH fluorogenic substrate, fluorescence; 45% of 2,300 active; shares compounds with FAS-TE inh; AID 624325;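 active means compounds inhibiting the enzyme by at least 50% at 15 µM in any one of the replicates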
Each line names hits and unclear results; the compound was inactive in the other large screens (follow-up assays come after a bar, where shown).

CCOC(=O)[C@]12CCCC=C1N(Cc1ccc3c(c1)OCO3)C(=O)[C@H](CC(=O)NCC13CC4CC(CC(C4)C1)C3)C2	none (no result: H9c2 protect)
COc1ccc(/C=C(/NC(=O)c2ccc(OC)c(OC)c2)C(=O)NCCc2c[nH]c3ccccc23)cc1	none
O=C(CCCCCNC(=O)c1ccccc1)N/N=C/c1ccccc1O	none
CCOc1ccc(-c2csc(/C(C#N)=C\c3ccc(O)c([N+](=O)[O-])c3)n2)cc1	FAS-TE inh 72 | FAS-TE conf 61
C=CCC[C@@H](Cc1ccc(F)cc1)C(=O)OC[C@H](Cc1c[nH]c2ccccc12)NC(=O)[C@H](CC=C)CC(=O)NCCO	FAS-TE inh 57 | FAS-TE conf 68
O=S(=O)(Nc1cccc(-c2ccc(N3CCCCCC3)nn2)c1)c1cccc(F)c1	FAS-TE inh 61 | FAS-TE conf inactive
O=C1OC(c2ccccc2)=NC12CC2c1ccc(Cl)cc1 (stereo unspecified)	FAS-TE inh 90 | FAS-TE conf 97
COc1cccc(-c2nnc(SCC(=O)Nc3cccc4ccccc34)n2Cc2ccco2)c1	none (no result: H9c2 protect, FAS-TE inh)
CN(Cc1cccc(F)c1)C(=O)Cc1ccc(S(=O)(=O)N2CCOCC2)s1	none
O=C(Cc1cccs1)NCc1cccc(CNC(=O)Cc2cccs2)c1	none
Cc1ccc2c(c1)[C@H]1[C@H](CO2)[C@H](c2ccccc2)[C@]2(C)C(=O)Nc3ccc(F)cc3C(=O)N12	FAS-TE inh 83 | FAS-TE conf inactive
CCC[C@H]1[C@@H](NC(=O)C(c2ccccc2)c2ccccc2)CC[C@@]23CCCN2C(=O)CCC[C@@H]13	none (no result: H9c2 protect, FAS-TE inh)
O=[N+]([O-])c1c(Nc2ccccc2O)cc(Cl)c2nonc12	FAS-TE inh 65 | FAS-TE conf 53
COc1cc(/C=C2\SC(=O)N(Cc3ccc(Cl)cc3)C2=O)cc([N+](=O)[O-])c1O	FAS-TE inh 72 | FAS-TE conf inactive
COC(=O)C[C@H]1CC[C@@H]2[C@@H](COc3ccc(NC(=O)C4CCCCC4)cc3C(=O)N2C)O1	none (no result: H9c2 protect, FAS-TE inh)
COc1ccc2[nH]c3c(c2c1)CCN1C(=O)C(CC(=O)NCCc2ccccn2)C[C@H](C(=O)N2CCCCC2)[C@@]31CCc1ccccc1 (stereo partly specified)	none
COc1ccc(CNC(=O)/C=C/c2cc([N+](=O)[O-])ccc2OC(F)F)cc1OC	FAS-TE inh 75 | FAS-TE conf 78
Cc1nnc(SC(C(=O)Nc2ccc(Cl)c([N+](=O)[O-])c2)c2ccccc2)[nH]c1=O (stereo unspecified)	FAS-TE inh 52 | FAS-TE conf 53
CCOc1ccc(NC(=O)c2cc([N+](=O)[O-])ccc2N2CCOCC2)cc1	FAS-TE inh 55 | FAS-TE conf 65
NC(CCc1ccccc1)c1csc(NC(=O)NCCc2ccccc2)n1 (stereo unspecified)	none
CCCN(CC(=O)Nc1ccc(F)c(F)c1F)C(=O)c1cc([N+](=O)[O-])ccc1N1CCOCC1	FAS-TE inh 54 | FAS-TE conf 52
O=C(/C=C/c1cc([N+](=O)[O-])ccc1OC(F)F)NCc1ccc(Cl)cc1	FAS-TE inh 80 | FAS-TE conf 88
O=C(O)c1ccc(NC2=C/C(=N/S(=O)(=O)c3cccs3)c3ccccc3C2=O)cc1	none
CCCCSc1nc(C)cc(SCC(=O)N/N=C/c2cccc(OC)c2O)n1	H9c2 protect 52
COc1ccc(NC(=O)c2cccs2)cc1OC	none
Cc1ccc2c(c1)[C@H]1[C@H](CO2)[C@H](c2ccccc2)[C@]2(C)C(=O)Nc3cc(Cl)ccc3C(=O)N12	FAS-TE inh 93 (no result: PLCg1 inh, PLC-beta3 inh) | FAS-TE conf inactive
Cc1ccccc1NC(=O)Cc1nc(COC(=O)c2cc(Cl)ccc2O)cs1	none
Cc1ccc(SCc2cc(=O)[nH]c(/N=C(\N)Nc3cccc4ccccc34)n2)cc1	FAS-TE inh 58 | FAS-TE conf inactive
O=C(OCc1ccccc1F)c1cc([N+](=O)[O-])ccc1N1CCOCC1	none
O=C(NNc1ccc([N+](=O)[O-])cc1[N+](=O)[O-])C1C2CCCCC21 (stereo unspecified)	FAS-TE inh 62 | FAS-TE conf inactive
CC(C)(C)c1cc(Br)c(O)c(N=Nc2ccc(S(=O)(=O)N3CCOCC3)cc2)c1	FAS-TE inh 84 | FAS-TE conf 49
Cc1cccc(CNC(=O)NC2CCCCN(Cc3cccc(Cl)c3)C2=O)c1 (stereo unspecified)	none (no result: H9c2 protect, FAS-TE inh)
O=C(C(=O)N1CCC(CNS(=O)(=O)c2cccc3ccccc23)CC1)c1cccs1	none (no result: H9c2 protect, FAS-TE inh)
